Read-out in assay [1]: Tissue Factor, F3 (gene 2152)
In words: BSK_CASM3C_TissueFactor: BioMAP Diversity Plus: CASM3C Assay for Tissue Factor Biomarker Activity (AID 2283052).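 Also: cell surface tissue factor protein level read by ELISA.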 The conditions noted are these: primary human coronary artery smooth muscle cells; actives raise or lower the signal.

Read-out in assay [2]: Interferon-gamma inducible Protein 10 (IP10), CXCL10 (gene 3627)
The experiment in a line: BSK_hDFCGF_IP10: BioMAP Diversity Plus: hDFCGF Assay for Interferon-gamma inducible Protein 10 (IP10) Biomarker Activity (AID 2283053). The conditions noted are these: primary human foreskin fibroblasts; actives raise or lower the signal. In short, it runs like this:
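ELISA read-out of IP-10 (CXCL10) from primary human skin fibroblasts, 24 h after compound addition. Gain or loss of signal versus DMSO baseline, bidirectional curve fitting.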

Read-out in assay [3]: Urokinase-type plasminogen activator receptor (uPAR), PLAUR (gene 5329)
The experiment in a line: BSK_CASM3C_uPAR: BioMAP Diversity Plus: CASM3C Assay for Urokinase-type plasminogen activator receptor (uPAR) Biomarker Activity (AID 2283054).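 Also: cell-surface uPAR protein level quantified by ELISA.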 The conditions noted are these: primary human coronary artery smooth muscle cells; actives raise or lower the signal.

Read-out in assay [4]: Vascular cell adhesion molecule 1 (VCAM1), VCAM1 (gene 7412)
The experiment in a line: BSK_CASM3C_VCAM1: BioMAP Diversity Plus: CASM3C Assay for Vascular cell adhesion molecule 1 (VCAM1) Biomarker Activity (AID 2283055).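 Also: VCAM-1 protein level quantified by ELISA on the cells.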 To be noted: primary human coronary artery smooth muscle cells; actives raise or lower the signal.

Read-out in assay [5]: Collagen III, COL3A1 (gene 1281)
The experiment in a line: BSK_hDFCGF_CollagenIII: BioMAP Diversity Plus: hDFCGF Assay for Collagen III Biomarker Activity (AID 2283056). To be noted: primary human foreskin fibroblasts; actives raise or lower the signal. In short, it runs like this:
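Human foreskin fibroblast primary cultures sampled 24 h after dosing; Collagen III quantified by ELISA. Signal fitted bidirectionally against DMSO baseline.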

Read-out in assay [6]: Epidermal growth factor receptor (EGFR), EGFR (gene 1956)
In words: BSK_hDFCGF_EGFR: BioMAP Diversity Plus: hDFCGF Assay for Epidermal growth factor receptor (EGFR) Biomarker Activity (AID 2283057). The conditions noted are these: primary human foreskin fibroblasts; actives raise or lower the signal. In short, it runs like this:
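ELISA readout of EGFR on human dermal fibroblasts (primary foreskin cells), 24 h post-dosing; bidirectional curve fit vs DMSO baseline, gain or loss of signal scored.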

Read-out in assay [7]: Interleukin-8 (IL8), CXCL8 (gene 3576)
The experiment in a line: BSK_hDFCGF_IL8: BioMAP Diversity Plus: hDFCGF Assay for Interleukin-8 (IL8) Biomarker Activity (AID 2283058). The conditions noted are these: primary human foreskin fibroblasts; actives raise or lower the signal. In short, it runs like this:
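Primary human foreskin fibroblasts (hDFCGF system) dosed with chemical; IL-8 measured by ELISA 24 hours later. Bidirectional curve fitting relative to DMSO baseline; cytotoxicity tracked in parallel cultures by SRB total protein staining.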

Assay [8] in a line: BSK_hDFCGF_Proliferation: Cell Proliferation Assessment in the BioMAP Diversity Plus: hDFCGF Assay (AID 2283059).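 Also: curves fitted for both rise and fall of signal versus DMSO baseline.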 To be noted: primary human foreskin fibroblasts. A digest of the protocol:
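This proliferation readout used SRB total-protein staining of human foreskin fibroblasts […], normalized to DMSO with bidirectional curve fitting.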

Read-out in assay [9]: Macrophage colony-stimulating factor (MCSF), CSF1 (gene 1435)
In words: BSK_hDFCGF_MCSF: BioMAP Diversity Plus: hDFCGF Assay for Macrophage colony-stimulating factor (MCSF) Biomarker Activity (AID 2283060). To be noted: primary human foreskin fibroblasts; actives raise or lower the signal. A digest of the protocol:
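Human foreskin fibroblast primary cultures; M-CSF measured by ELISA 24 hours after chemical dosing. Bidirectional fitting relative to DMSO, with overt cytotoxicity tracked by parallel SRB total-protein staining (0.1% SRB, 10% TCA fixation, 560 nm).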

A short description of assay [10]: BSK_hDFCGF_SRB: Viability Assessment in the BioMAP Diversity Plus: hDFCGF Assay (AID 2283061).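 Also: cells exposed to compound for 24 h before the read.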 To be noted: primary human foreskin fibroblasts. A digest of the protocol:
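Human foreskin fibroblasts in 96-well plates were treated 24 h. Total protein was measured by 0.1% SRB staining after 10% TCA fixation, read at 560 nm. Data were fitted bidirectionally against DMSO.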

Read-out in assay [11]: Monokine induced gamma interferon (MIG), CXCL9 (gene 4283)
The experiment in a line: BSK_hDFCGF_MIG: BioMAP Diversity Plus: hDFCGF Assay for Monokine induced gamma interferon (MIG) Biomarker Activity (AID 2283063). To be noted: primary human foreskin fibroblasts; actives raise or lower the signal. A digest of the protocol:
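MIG/CXCL9 measured by ELISA 24 h after dosing primary human skin fibroblasts. Activity fitted in both directions against DMSO controls. Cytotoxicity was checked in parallel cultures by SRB staining read at 560 nm.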

Read-out in assay [12]: Vascular cell adhesion molecule 1 (VCAM1), VCAM1 (gene 7412)
The experiment in a line: BSK_hDFCGF_VCAM1: BioMAP Diversity Plus: hDFCGF Assay for Vascular cell adhesion molecule 1 (VCAM1) Biomarker Activity (AID 2283065).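 As to AC50: VCAM-1 protein level quantified by ELISA after 24 h chemical exposure.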 To be noted: primary human foreskin fibroblasts; actives raise or lower the signal. A digest of the protocol:
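Human foreskin fibroblast primary cells dosed with chemical, VCAM-1 measured by ELISA at 24 h. Bidirectional curve fitting relative to DMSO as negative control/baseline.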

Read-out in assay [13]: Plasminogen activator inhibitor-1 (PAI1), SERPINE1 (gene 5054)
The experiment in a line: BSK_hDFCGF_PAI1: BioMAP Diversity Plus: hDFCGF Assay for Plasminogen activator inhibitor-1 (PAI1) Biomarker Activity (AID 2283066). To be noted: primary human foreskin fibroblasts; actives raise or lower the signal. In short, it runs like this: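 ELISA readout of PAI-1 from primary human skin fibroblast cultures, 24 h after compound addition. Gain or loss of signal was fitted bidirectionally against DMSO baseline.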

Read-out in assay [14]: Intercellular Adhesion Molecule 1 (ICAM1), ICAM1 (gene 3383)
The experiment in a line: BSK_KF3CT_ICAM1: BioMAP Diversity Plus: KF3CT Assay for Intercellular Adhesion Molecule 1 (ICAM1) Biomarker Activity (AID 2283067). The conditions noted are these: primary human keratinocytes with fibroblasts; actives raise or lower the signal. In short, it runs like this: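 Human keratinocyte–foreskin fibroblast co-culture was treated for 24 h. Cell-surface ICAM-1 was quantified by ELISA, fitted bidirectionally relative to DMSO. Cytotoxicity was checked in parallel cultures by SRB total-protein staining.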

Read-out in assay [15]: Interferon-gamma inducible Protein 10 (IP10), CXCL10 (gene 3627)
The experiment in a line: BSK_KF3CT_IP10: BioMAP Diversity Plus: KF3CT Assay for Interferon-gamma inducible Protein 10 (IP10) Biomarker Activity (AID 2283068). To be noted: primary human keratinocytes with fibroblasts; actives raise or lower the signal. A digest of the protocol: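 Signal is secreted/surface IP-10 by ELISA in a human primary skin co-culture of keratinocytes and foreskin fibroblasts, taken 24 h post-dosing; DMSO served as negative control.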

Assay [16] is described as follows: BSK_KF3CT_SRB: Viability Assessment in the BioMAP Diversity Plus: KF3CT Assay (AID 2283069).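 Also: total protein by sulforhodamine B staining as a cytotoxicity measure.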 The conditions noted are these: primary human keratinocytes with fibroblasts. A digest of the protocol:
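Cytotoxicity was gauged by SRB staining (0.1% SRB, 10% TCA fixation, 560 nm) of parallel cultures at 24 h. The cells were primary human skin keratinocytes co-cultured with fibroblasts, and activity was fitted in both directions against DMSO.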

Read-out in assay [17]: Interleukin-1 alpha (IL1a), IL1A (gene 3552)
In words: BSK_KF3CT_IL1a: BioMAP Diversity Plus: KF3CT Assay for Interleukin-1 alpha (IL1a) Biomarker Activity (AID 2283070). To be noted: primary human keratinocytes with fibroblasts; actives raise or lower the signal. In short, it runs like this:
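IL-1a was detected by ELISA 24 h after chemical treatment of a co-culture of human skin keratinocytes and foreskin fibroblasts. Gain or loss of signal was fitted against the DMSO baseline.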

Read-out in assay [18]: TIMP metallopeptidase inhibitor 2 (TIMP2), TIMP2 (gene 7077)
In words: BSK_KF3CT_TIMP2: BioMAP Diversity Plus: KF3CT Assay for TIMP metallopeptidase inhibitor 2 (TIMP2) Biomarker Activity (AID 2283071). To be noted: primary human keratinocytes with fibroblasts; actives raise or lower the signal. A digest of the protocol:
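ELISA readout of TIMP-2 in keratinocyte plus foreskin fibroblast co-cultures (human skin primary cells), 24 h post-dose. Gain or loss of signal fitted relative to DMSO.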

Read-out in assay [19]: Matrix Metallopeptidase 1 (MMP1), MMP1 (gene 4312)
The experiment in a line: BSK_hDFCGF_MMP1: BioMAP Diversity Plus: hDFCGF Assay for Matrix Metallopeptidase 1 (MMP1) Biomarker Activity (AID 2283064). The conditions noted are these: primary human foreskin fibroblasts; actives raise or lower the signal. A digest of the protocol:
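MMP1 levels quantified by ELISA 24 h after dosing human dermal fibroblast cultures, with parallel SRB total-protein staining for overt cytotoxicity. Data fitted in both directions against DMSO baseline.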

Calls of active or inactive are those of the source. The calls were made as follows: active = hit-call score of the fitted dose curve at least 0.9, where 1 is the maximum; inactive = score below 0.9.

This passage reports outcome and AC50 results from PubChem BioAssay (EPA / NIEHS).

As for `CCCCCCCCOC(=O)CCCCCCCCC(=O)OCCCCCCCC`, the outcome in assay [1], in assay [2], in assay [3], in assay [4], in assay [5] and in assay [6] was inactive. Besides, the outcome in [7], in assay [8], in assay [9], in assay [10], in assay [11] and in assay [12] was inactive. The outcome in assay [13], in assay [14], in assay [15], in assay [16], in assay [17] and in assay [18] was inactive.
Consider `C#C[C@]1(O)CC[C@H]2[C@@H]3CCC4=CC(=O)CC[C@@H]4[C@H]3CC[C@@]21C`, for which the result in [1], in assay [2], in [3], in assay [4], in assay [5] and in assay [6] was inactive. For the same compound, the result in assay [7], in [8], in [9], in assay [10], in assay [11] and in assay [19] was inactive. Besides, the result in [12], in assay [13], in assay [14], in assay [15], in assay [16] and in assay [17] was inactive. Besides, the result in assay [18] was inactive.
With `CCCCC(CC)COC(=O)CCCCC(=O)OCc1ccccc1` (configuration not stated), the result in [1], in [2], in assay [3], in assay [4], in assay [5] and in assay [6] was inactive. In addition, the outcome in assay [7], in assay [8], in assay [9], in assay [10], in assay [11] and in assay [19] was inactive. Moreover, the outcome in assay [12], in assay [13], in [14], in assay [15], in assay [16] and in assay [17] was inactive. The outcome in assay [18] was inactive.
By AC50 is commonly meant the midpoint of the concentration-response curve, whichever way the signal moves. As to `O=C(O)Cc1cc(I)c(Oc2cc(I)c(O)c(I)c2)c(I)c1`, the result in assay [1] and in [3] was inactive. Moreover, the AC50 in assay [2] was 8.02 µM (active); in [4], 13.4 µM (active); in assay [5], 4.05 µM (active); in [6], 7.78 µM (active); in [7], 22.2 µM (active); in assay [8], 13.4 µM (active). For the same compound, the AC50 in assay [9] is 14 µM (active); in [10], 12.2 µM (active); in assay [11], 10.7 µM (active); in [12], 8.85 µM (active); in assay [13], 8.1 µM (active); in [14], 16.7 µM (active). Further, the AC50 was 4.59 µM (active) in [15], 10.1 µM (active) in assay [16], 18.7 µM (active) in assay [17] and 13.4 µM (active) in assay [18].
As for `Cc1oc(-c2ccccc2)nc1CCOc1ccc(C[C@H](Nc2ccccc2C(=O)c2ccccc2)C(=O)O)cc1`, the outcome in assay [1] was inactive. In addition, the concentration at half-maximal activity (AC50) in assay [2] was 3.35 µM (active); in [3], 31.2 µM (active); in assay [4], 32.8 µM (active); in assay [5] it was 3.34 µM (active); in assay [6], 1.85 µM (active); in assay [7] it was 7.44 µM (active). Also, the half-maximal activity concentration (AC50) is 1.81 µM (active) in [8]; 3.14 µM (active) in assay [9]; 2.42 µM (active) in assay [10]; 6.07 µM (active) in assay [11]; 3.61 µM (active) in [12]; 2.79 µM (active) in assay [13]. For the same compound, the AC50 in [14] was 7.43 µM (active); in assay [15], 2.86 µM (active); in assay [16] it was 4.3 µM (active); in assay [17] it was 8.87 µM (active); in assay [18] it was 9.85 µM (active).
